Measurements reported in the supplement of paper PMC12669032.
Values without a mark were called inactive.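 How the source made its calls: active = AUC reduced over 20% with Padj below 0.05 in at least 2 of 3 replicates; inactive = otherwise.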

Assays:
Experiment in all cases: growth AUC relative to DMSO control (median of replicates) (fraction); higher = more growth (less inhibition), active = hit call of the paper
Details in all cases: 20 µM; 24 h
[1] = tested on: Akkermansia muciniphila
How it was run: (§1)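 Hourly OD600 readings over 24 h tracked anaerobic gut bacterial monocultures grown at 37 °C in mGAM from OD600 0.05 with 20 µM compound (1% DMSO). After the minimum OD was set to 0, area under the growth curve was normalised to the plate median of solvent-only wells, or to row and column medians on the industrial chemical plate. Values are medians of three biological replicates grown on separate days.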

[2] = tested on: Bacteroides caccae
How it was run: as §1

[3] = tested on: Bacteroides clarus
How it was run: as §1

[4] = tested on: Bacteroides dorei
How it was run: as §1

[5] = tested on: Bacteroides stercoris
How it was run: as §1

[6] = tested on: Bacteroides thetaiotaomicron
How it was run: as §1

[7] = tested on: Bacteroides uniformis
How it was run: as §1

[8] = tested on: Bifidobacterium longum subsp. longum
How it was run: as §1

[9] = tested on: Clostridium difficile
How it was run: as §1

[10] = tested on: Collinsella aerofaciens
How it was run: as §1

[11] = tested on: Coprococcus comes
How it was run: as §1

[12] = tested on: Escherichia coli ED1a
How it was run: as §1

[13] = tested on: Escherichia coli IAI1
How it was run: as §1

[14] = tested on: Eubacterium rectale
How it was run: as §1

[15] = tested on: Fusobacterium nucleatum subsp. animalis
How it was run: as §1

[16] = tested on: Lactobacillus gasseri
How it was run: as §1

[17] = tested on: Lactobacillus paracasei
How it was run: as §1

[18] = tested on: Odoribacter splanchnicus
How it was run: as §1

[19] = tested on: Parabacteroides distasonis
How it was run: as §1

[20] = tested on: Parabacteroides merdae
How it was run: as §1

SMILES | growth AUC [1] | growth AUC [2] | growth AUC [3] | growth AUC [4] | growth AUC [5] | growth AUC [6] | growth AUC [7] | growth AUC [8] | growth AUC [9] | growth AUC [10] | growth AUC [11] | growth AUC [12] | growth AUC [13] | growth AUC [14] | growth AUC [15] | growth AUC [16] | growth AUC [17] | growth AUC [18] | growth AUC [19] | growth AUC [20]
CN(C)C(=O)Nc1ccc(Oc2ccc(Cl)cc2)cc1 | 0.943 | 0.863 | 0.948 | 0.871 | 0.819 | 0.92 | 1.02 | 0.991 | 0.96 | 0.924 | 0.938 | 0.95 | 0.938 | 1.24 | 0.849 | 0.926 | 1.08 | 1.1 | 0.937 | 0.918
CC(C)(c1cc(Br)c(O)c(Br)c1)c1cc(Br)c(O)c(Br)c1 | 0.904 | 0.0238 (active) | 0.0496 (active) | 0.675 (active) | 0.0125 (active) | 0.662 (active) | 0.297 (active) | 0.252 (active) | 0.0683 (active) | 0.0491 (active) | 0.41 (active) | 1.04 | 0.997 | 0.0259 (active) | 0.465 (active) | 0.136 (active) | 0.0653 (active) | 0.0465 (active) | 0.0802 (active) | 0.151 (active)
CC(=O)Nc1cc(NS(=O)(=O)C(F)(F)F)c(C)cc1C | 0.856 | 1.04 | 0.973 | 1.02 | 0.886 | 1.01 | 1.02 | 0.92 | 1.08 | 1.06 | 0.977 | 0.978 | 0.976 | 0.947 | 0.983 | 1.12 | 0.563 | 1.03 | 1.05 | 0.966
C#CCOc1cc(-n2nc(C(C)(C)C)oc2=O)c(Cl)cc1Cl | 1.14 | 0.977 | 0.986 | 0.951 | 0.879 | 0.932 | 0.799 (active) | 1.05 | 0.862 | 0.917 | 0.991 | 0.971 | 0.996 | 1.09 | 0.926 | 0.831 | 0.958 | 0.904 | 0.392 (active) | 0.951
CCOc1ccc(C2(C(=O)OC(C#N)c3cccc(Oc4ccccc4)c3)CC2(Cl)Cl)cc1 (stereo not given) | 1.08 | 0.968 | 1.02 | 0.94 | 1.04 | 0.993 | 0.957 | 0.911 | 1.01 | 0.982 | 1.03 | 1.01 | 0.981 | 1.06 | 1.07 | 0.848 | 1 | 1.03 | 0.93 | 0.943
Cc1cc(CC(C)CC(C)(C)C)n(O)c(=O)c1.NCCO (stereo not given) | 1.22 | 0.993 | 0.982 | 0.99 | 0.932 | 0.999 | 1 | 0.991 | 0.977 | 0.933 | 0.995 | 1.04 | 1 | 0.788 | 1.02 | 0.971 | 1.01 | 0.997 | 1 | 1.03
O=[N+]([O-])c1ccc2c(c1)Cc1ccccc1-2 | 0.896 | 0.995 | 1.01 | 0.991 | 0.981 | 0.985 | 1 | 1.06 | 0.992 | 1 | 0.98 | 0.984 | 0.989 | 1.07 | 0.897 | 1.03 | 0.998 | 0.982 | 1.1 | 0.992
COC(=O)C(Cl)Cc1ccc(Cl)cc1 (stereo not given) | 1.01 | 0.921 | 0.973 | 0.99 | 1.03 | 1.02 | 0.921 | 1.01 | 0.983 | 0.936 | 0.962 | 0.994 | 0.971 | 0.994 | 0.995 | 0.891 | 1.06 | 0.899 | 1 | 0.901
Clc1ccc(CSc2ccc(Cl)cc2)cc1 | 0.977 | 1.02 | 0.99 | 0.956 | 0.969 | 1.03 | 0.998 | 1.02 | 1.04 | 0.984 | 1.03 | 1 | 0.989 | 1.05 | 1.07 | 0.98 | 1.02 | 1.07 | 1 | 0.979
CCCCCCCC/C=C\CCCCCCCCCCCC(=O)O | 1.05 | 1.01 | 1.02 | 0.995 | 1.01 | 1.02 | 1.01 | 0.902 | 1 | 0.983 | 0.96 | 1.02 | 1.01 | 0.983 | 1.02 | 0.979 | 0.991 | 1 | 0.914 | 1.01
COC(=O)c1ccc(C(=O)OC)cc1 | 0.99 | 0.964 | 0.978 | 1.01 | 1.02 | 0.991 | 0.972 | 0.993 | 1.01 | 1.01 | 0.981 | 1 | 0.989 | 1 | 1.01 | 0.981 | 0.958 | 0.989 | 0.993 | 0.993
Cl.NCCO/C=C/[C@H](N)C(=O)O | 1.02 | 0.952 | 1.08 | 1.03 | 1.16 | 1 | 1.01 | 1.05 | 1.02 | 1.03 | 0.947 | 1.03 | 1.02 | 1.08 | 0.981 | 0.853 | 1.02 | 0.8 | 0.828 | 1.01
CNC(=O)Nc1nc2ccccc2s1 | 0.957 | 0.953 | 0.999 | 0.959 | 1.1 | 1.01 | 0.966 | 0.955 | 0.969 | 0.942 | 1.01 | 0.999 | 0.984 | 1.03 | 1 | 0.944 | 0.953 | 1.05 | 0.984 | 1.03
CCSC(=O)N(CC)CC | 1.01 | 0.998 | 0.991 | 1.01 | 1.1 | 1.03 | 1.01 | 0.929 | 0.982 | 0.982 | 1.04 | 1 | 0.994 | 1 | 1.02 | 0.988 | 0.983 | 0.915 | 1.01 | 0.981
COc1cc(Cl)ccc1Oc1ccc(Cl)cc1Cl | 1.03 | 0.902 | 0.933 | 0.948 | 0.93 | 0.984 | 0.98 | 0.872 | 1.01 | 1.01 | 0.938 | 0.996 | 1 | 0.99 | 0.851 | 1 | 1.16 | 0.947 | 0.988 | 0.929
